Test results: PubChem BioAssay AID1626 (SRMLSC, 2009)
“And” between values parts separate entries of the source, which are not always exact repeats. Identical values can stand only once. Hit rate of the full screen: of about 220,000 compounds, about 2,000 (0.91%) were called active. About 2% were inconclusive and are not listed. Rule as the data show it: inconclusive = inhibition above about 80% without an active follow-up result; inactive = below that; test concentration not stated here. These entries were drawn from the full list. Results with a measured potency or affinity are listed apart.

Assay: M. tuberculosis H37Rv growth inhibitors, H37Rv strain (AID 1626);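 also: bacteria incubated seven days before Alamar blue readout; 0% = bacteria only wells and 100% = bacteria with antibiotic wells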
Details: stronger effect = higher value, concentration not given here

Compound	inhibition
CCCCOc1nc2ccccc2nc1C(C#N)S(=O)(=O)c1ccccc1 (centres undefined)	-4.72% (inactive)
CN(c1ccc(OCC(=O)OCC(=O)NCc2ccco2)cc1)S(=O)(=O)c1ccc2ccccc2c1	-0.25% (inactive)
COc1ccccc1C(=O)C1CCCN(C(=O)c2snnc2C)C1 (centres undefined)	-0.23% (inactive)
Cc1ccc(SCC(=O)NCCSCc2ccccc2)cc1	7.41% (inactive)
Cc1ccc(-n2ncc3c(SCC(=O)Nc4cc(C)on4)ncnc32)c(C)c1	0.2% (inactive)
CCOC(=O)CNC(=O)CSc1ncnc2c1cnn2-c1ccc(OC)cc1	14.6% (inactive)
CCOC(=O)CNC(=O)CSc1ncnc2c1cnn2-c1ccc(C)cc1	-3.46% (inactive)
CSc1ncnc2c1cnn2-c1ccc(C)cc1C	11.1% (inactive)
COCc1cc(C)nc(Nc2ccc(C)c(C)c2)c1C#N	-2.04% (inactive)
CC1=C(C(=O)Nc2ccccc2)C(c2ccco2)NC(=O)N1 (centres undefined)	-10.5% (inactive)
COc1cc(NC(=O)CN2C(=O)NC(C)(c3ccccc3)C2=O)c(C)cc1[N+](=O)[O-] (centres undefined)	3.59% (inactive)
Cc1cc(C)n2c(SC/C(O)=C(\C#N)c3nc4ccccc4[nH]3)nnc2n1	-3.82% (inactive)
COc1ccc(C(=O)NCC2CCCO2)cc1OC (centres undefined)	-3.63% (inactive)
c1ccc(CN(CC2=NCCN2)c2ccccc2)cc1	-7.61% (inactive) and -7.26% (inactive)
CC(COc1ccccc1Cc1ccccc1)N1CCCCC1 (centres undefined)	1.05% (inactive)
CCOc1cc(N2CCOCC2)c(OCC)cc1NC(=O)c1ccc2ccccc2n1	7.27% (inactive)
CCNc1nc(CN2CCCCC2)nc2scc(-c3ccccc3)c12	10.7% (inactive)
c1csc(-c2csc3nc(CN4CCOCC4)nc(NCc4ccc5c(c4)OCO5)c23)c1	-6.15% (inactive)
NC(=O)C1CC(O)CN1c1nc(CN2CCOCC2)nc2scc(-c3ccccc3)c12 (centres undefined)	-8.45% (inactive)
CN(Cc1ccccc1)c1nc(CN2CCOCC2)nc2scc(-c3ccccc3)c12	38.4% (inactive)

Compound	inhibition
CC/C(=N\Nc1ccccc1)c1c(O)n(-c2ccccc2)c(=O)[nH]c1=O	47.3% (inactive)
Cc1cccc(NC(=O)c2nc[nH]c2C(=O)N[C@@H](CC(C)C)C(=O)OC(C)(C)C)c1	39% (inactive)
Cc1cccc(NC(=O)c2nc[nH]c2C(=O)N[C@@H](C)C(=O)OC(C)(C)C)c1	80% (inactive)
Cc1cccc(NC(=O)c2nc[nH]c2C(=O)N[C@@H](Cc2ccccc2)C(=O)OCc2ccccc2)c1	-0.81% (inactive)
C[C@H](NC(=O)c1nc[nH]c1C(=O)N[C@H](C)c1ccccc1)C(=O)OCc1ccccc1	2.36% (inactive)
C[C@H](NC(=O)c1[nH]cnc1C(=O)Nc1ccc(Cl)cc1)C(=O)OC(C)(C)C	52.4% (inactive)
CNC(=O)c1[nH]cnc1C(=O)N[C@@H](C)C(=O)OCc1ccccc1	-1.09% (inactive)
COc1ccccc1-n1c(SCC(=O)Nc2ccccc2C)nc(O)cc1=O	-5.47% (inactive)
NNC(=O)[C@H]1C[C@@H]1c1ccccc1	-1.45% (inactive)
Cc1ccc(SC(C)c2nc(-c3ccncc3)no2)cc1 (centres undefined)	3.66% (inactive)
O=C(Cc1ccc(Cl)c(Cl)c1)Nc1ccc2[nH]c(=O)[nH]c2c1	-1.82% (inactive)
Clc1ccc(C(c2ccccc2)N2CCNCC2)cc1 (centres undefined)	0.35% (inactive)
CCOc1cc(/C=C/c2ccc3cccc([N+](=O)[O-])c3n2)ccc1O	-4.71% (inactive)
COc1cc(/C=C/C(=O)O)ccc1O	-3.73% (inactive)
Cc1ccc(NC(=S)N(Cc2ccccc2)C(C)C)cc1	-1.3% (inactive)
CCCc1cc(=O)[nH]c(SCC(=O)Nc2ccc3c(c2)CCC3)n1	7.3% (inactive)
Nc1cc(=O)[nH]c(SCC(=O)Nc2ccc3c(c2)CCC3)n1	4.78% (inactive)
CCC(C)c1c(O)nc(SCC(=O)Nc2ccccc2)[nH]c1=O (centres undefined)	-5.09% (inactive)
O=C(CSc1nc(O)cc(=O)[nH]1)Nc1ccc2c(c1)CCC2	6.46% (inactive)
CCN(CC)C(=O)C(=O)Nc1ccc(Oc2ccccc2)cc1	14.4% (inactive)

Compound	inhibition
COc1cccc(CNCCc2c[nH]c3ccccc23)c1OCc1ccc(F)cc1	28.9% (inactive)
CCNCc1ccc(OCc2ccccc2F)c(OC)c1	6.78% (inactive)
COc1cc(CNCCCCO)ccc1OCc1ccccc1F	0.63% (inactive)
COc1cccc(CNCCc2c[nH]c3ccccc23)c1OCc1ccccc1	52.7% (inactive)
O=C(NCCc1ccccc1)C1CC(=O)N(C2CCCCCC2)C1 (centres undefined)	-3.62% (inactive)
COC(=O)C1=C(c2ccccc2)C[C@@H]2CC[C@H]1N2C(=O)NCC1CC1	-3.96% (inactive)
COC(=O)c1ccc(COC(=O)c2cnccn2)cc1	16.3% (inactive)
O=C(OCc1ccc(Cl)cc1)c1cnccn1	13.5% (inactive)
O=[N+]([O-])c1cccc(-c2noc(-c3cccs3)n2)c1	0.93% (inactive)
O=C(NCc1n[nH]c(=S)n1Cc1ccccc1)c1ccc(Cl)cc1Cl	7.03% (inactive)
COc1cccc(C2c3c(oc4ccccc4c3=O)C(=O)N2c2ccccn2)c1 (centres undefined)	-5.48% (inactive)
COc1cc(OC)c(S(=O)(=O)NCc2ccco2)cc1S(=O)(=O)NCc1ccco1	1.4% (inactive)
Cc1ccc(Cl)cc1NC(=O)COC(=O)c1ccc(N2CCCC2)c([N+](=O)[O-])c1	-3.66% (inactive)
Cc1cccc(-n2cc(CN3CCN(c4ccccn4)CC3)c(-c3cccc(F)c3)n2)c1	15.4% (inactive)
CCN1CC(CN(C)Cc2cn(-c3cccc(C)c3)nc2-c2cccc(F)c2)CC1=O (centres undefined)	15.3% (inactive)
Cc1ccc(-c2nn(-c3cccc(F)c3)cc2CN(Cc2nccn2C)C(C)C)o1	22.5% (inactive)
Cc1cccc(-n2cc(CN3CCN(Cc4nccn4C)CC3)c(-c3cccc(F)c3)n2)c1	27% (inactive)
CCOC(=O)N1CCC(N(CCN(C)C)C(=S)Nc2cccc(OC)c2)CC1	10% (inactive)
CCn1ccnc1CNC(=O)c1cc(COc2ccc(F)cc2F)on1	13.2% (inactive)
